Among the data in PubChem BioAssay (NCATS) are Potency values, retold here.

Records with an inconclusive call do not appear. Active and inactive are the calls of the source. The call rests on the fitted dose curve; in most records, active means well fitted curve in the direction sought with a large enough effect; inconclusive means small, poorly fitted or top-dose-only effect, or another doubt; inactive means no such curve, though single readings can be large; an effect the other way counts as inactive or inconclusive.

Assay [1] is described as follows: Quantitative High-Throughput drug screen in 47 multiple myeloma cell lines against the NCATS MIPE library collection: KMS12PE_JCRB cell viability assay (AID 1918972). Further: nearly all actives have a fitted effect of over 30% in size. On viability: series mostly up to about 46 µM. The procedure, abridged: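 qHTS of the MIPE 4.0 collection: 500 myeloma cells/well, 48 h drug exposure at 37C in 5% CO2, then CellTiter-Glo for 5 min at room temperature before luminescence reading.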

Assay [2] can be described thus: Quantitative High-Throughput drug screen in 47 multiple myeloma cell lines against the NCATS MIPE library collection: KMS26_JCRB cell viability assay (AID 1918975). Further: nearly all actives have a fitted effect of over 45% in size. The procedure, abridged: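 Luminescent ATP measurement with CellTiter-Glo gives viability, scaled between DMSO-only wells (100%) and media-only wells (0%). Cells, 500 per well, faced library compounds for 48 hours at 37C.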

Assay [3] is described as follows: Quantitative High-Throughput drug screen in 47 multiple myeloma cell lines against the NCATS MIPE library collection: NCIH929_DSMZ cell viability assay (AID 1918978). Further: nearly all actives have a fitted effect of over 35% in size. In outline: (§1)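 Viability after 48 h drug exposure was measured as ATP-dependent luminescence. Cells, 500 per well, sat at 37 °C under 5% CO2; DMSO wells set 100%, media-only wells 0%.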
The nature of assay [4]: Quantitative High-Throughput drug screen in 47 multiple myeloma cell lines against the NCATS MIPE library collection: OCIMY1_PLB cell viability assay (AID 1918979). Further: nearly all actives have a fitted effect of over 35% in size. On viability: series mostly up to about 46 µM. The procedure, abridged: as §1
Assay [5] is described as follows: Quantitative High-Throughput drug screen in 47 multiple myeloma cell lines against the NCATS MIPE library collection: MM1R_ATCC cell viability assay (AID 1918981). Further: nearly all actives have a fitted effect of over 35% in size. The procedure, abridged: as §1
A short description of assay [6]: Quantitative High-Throughput drug screen in 47 multiple myeloma cell lines against the NCATS MIPE library collection: MOLP8_DSMZ cell viability assay (AID 1918977). Further: nearly all actives have a fitted effect of over 45% in size. In outline: as §1
Assay [7] is described as follows: Quantitative High-Throughput drug screen in 47 multiple myeloma cell lines against the NCATS MIPE library collection: MM1S_ATCC cell viability assay (AID 1918980). Further: nearly all actives have a fitted effect of over 45% in size. In outline: as §1
Assay [8] can be described thus: Quantitative High-Throughput drug screen in 47 multiple myeloma cell lines against the NCATS MIPE library collection: MMM1_PLB cell viability assay (AID 1918976). Further: nearly all actives have a fitted effect of over 35% in size. In outline: as §1
Potency means the concentration at half of the fitted maximal effect.

For the molecule `C=C1c2cccc(O)c2C(O)=C2C(=O)[C@@]3(O)C(O)=C(C(N)=O)C(=O)[C@@H](N(C)C)[C@@H]3[C@@H](O)[C@H]12`, the Potency result in assay [1], in assay [3] and in assay [4] was “inactive” in each case. For the same molecule, the results for the Potency in assay [2] and in assay [5] were 4.69 µM (active) and 20.9 µM (active), respectively.

With `CON(C)C(=O)N1N=C(c2cc(F)ccc2F)S[C@]1(CCCN)c1ccccc1`, in assay [1], the Potency is 0.001 µM (active). Besides, the Potency entry in assay [2], in assay [6], in assay [7] and in assay [5] was “inactive” in each case.

On to `O=C(NCCCCN1CCOCC1)c1cc2ccccc2o1`, for which the Potency entry in assay [1], in assay [2], in assay [3], in assay [4] and in assay [5] was “inactive” throughout.

Take `CNc1nc(Nc2ccc(C(=O)N3CCOCC3)cc2OC)ncc1Cl`: the Potency result in assay [1] is “inactive”. Also, the Potency was 13.2 µM (active) in assay [8] and 5.9 µM (active) in assay [5].

Turning to `CCCCC[C@H](O)C=C[C@H]1[C@H](O)CC(=O)[C@H]1CC=CCCCC(=O)O`, the Potency result in assay [1], in assay [4] and in assay [5] was “inactive” each time. For the same molecule, the Potency in assay [6] is 16.6 µM (active); in assay [3] it was 16.6 µM (active); in assay [7], 20.9 µM (active).

Take `Cc1ccc(NC(=O)c2ccc(CN3CCN(C)CC3)cc2)cc1Nc1nc(-c2cccnc2)cs1`: the Potency in assay [1] is 18.7 µM (active); in assay [8] it was 18.7 µM (active); in assay [3], 23.5 µM (active); in assay [5], 20.9 µM (active).

For the molecule `CCCCCCOC(=O)N=C(N)c1ccc(NCc2nc3cc(C(=O)N(CCC(=O)OCC)c4ccccn4)ccc3n2C)cc1`, the Potency was 18.7 µM (active) in assay [1], 14.8 µM (active) in assay [8] and 20.9 µM (active) in assay [5].

With `O=C(CO)N1CCC(c2[nH]nc(-c3ccc(Cl)cc3)c2-c2ccncn2)CC1`, the Potency entry in assay [1], in assay [3] and in assay [4] was “inactive” each time. Moreover, the Potency in assay [8] was 0.148 µM (active); in assay [7], 20.9 µM (active); in assay [5], 0.662 µM (active).

With `Cc1cc(OCCCS(C)(=O)=O)cc(C)c1-c1cccc(COc2ccc3c(c2)OC[C@H]3CC(=O)O)c1`, the Potency in assay [1] is 5.26 µM (active); in assay [8], 14.8 µM (active); in assay [3], 20.9 µM (active); in assay [5], 6.62 µM (active). The Potency result in assay [4] is “inactive”.

Consider `CC=C(C(=CC)c1ccc(O)cc1)c1ccc(O)cc1`, for which the figures for the Potency in assay [1], in assay [8] and in assay [7] were 16.6 µM (active), 16.6 µM (active) and 11.8 µM (active), respectively. Moreover, the Potency entry in assay [3] and in assay [4] was “inactive” throughout.

Take `COc1cc2nccc(Oc3ccc(NC(=O)Nc4ccc(F)cc4F)c(F)c3)c2cc1OC`: the Potency result in assay [1] is “inactive”. Further, the Potency in assay [8] was 0.0935 µM (active); in assay [5] it was 2.96 µM (active).

With `NC(=O)c1ccc(N(C(N)=O)c2c(F)cccc2F)nc1-c1ccc(F)cc1F`, the Potency result in assay [1], in assay [8] and in assay [5] was “inactive” in each case. In addition, the Potency in assay [3] is 5.26 µM (active).

Take `CC(C)(CO)[C@@H](O)C(=O)NCCC(=O)O`: the Potency entry in assay [1], in assay [6], in assay [3], in assay [4], in assay [7] and in assay [5] was “inactive” throughout.

For `COc1ccc(CCN(C)CCCOc2ccc(S(=O)(=O)c3[nH]c4ccccc4c3C(C)C)cc2)cc1OC`, the Potency entry in assay [1] was “inactive”. Further, the Potency was 9.35 µM (active) in assay [8] and 20.9 µM (active) in assay [7].

`O=C(O)Cc1cccc(OCCCN(Cc2cccc(C(F)(F)F)c2Cl)CC(c2ccccc2)c2ccccc2)c1`: the Potency entry in assay [1] and in assay [4] was “inactive” throughout. Also, the Potency in assay [8] is 6.62 µM (active); in assay [7], 20.9 µM (active).

Take `CN(C)CCCNC(=O)c1ccc(-c2cc(O)c3ncccc3c2)cc1`: the Potency in assay [1] was 20.9 µM (active); in assay [8] it was 11.8 µM (active); in assay [3] it was 23.5 µM (active); in assay [7] it was 20.9 µM (active); in assay [5], 20.9 µM (active).

As to `COC(=O)N1CCN(Cc2cccc(NC(=O)Nc3ccc(C)nc3)c2F)CC1`, the Potency entry in assay [1], in assay [6], in assay [3] and in assay [4] was “inactive” each time.

Turning to `COc1cc2c(cc1OC)CC(=O)N(CCCN(C)C[C@H]1Cc3cc(OC)c(OC)cc31)CC2`, the Potency in assay [1] is 20.9 µM (active); in assay [8] it was 7.43 µM (active); in assay [3], 0.332 µM (active); in assay [7], 16.6 µM (active); in assay [5], 11.8 µM (active).

`NC(=O)c1nnn(Cc2cc(Cl)c(C(=O)c3ccc(Cl)cc3)c(Cl)c2)c1N`: the Potency in assay [1] was 6.62 µM (active); in assay [8], 20.9 µM (active); in assay [7] it was 18.7 µM (active); in assay [5], 18.7 µM (active). For the same molecule, in assay [4], the Potency result was “inactive”.

With `Fc1ccc(C(c2ccc(F)cc2)N2CCN(CC=Cc3ccccc3)CC2)cc1`, the Potency entry in assay [1] and in assay [4] was “inactive” throughout. Also, the Potency in assay [3] was 18.7 µM (active).

In the case of `N[C@@H](CC(=O)N1CCn2c(nnc2C(F)(F)F)C1)Cc1cc(F)c(F)cc1F`, the Potency entry in assay [1], in assay [3], in assay [4] and in assay [5] was “inactive” in each case. The Potency is 1.87 µM (active) in assay [8] and 26.4 µM (active) in assay [7].

With `CC1C(=O)OC2C(O)C34C5CC(C(C)(C)C)C36C(OC(=O)C6O)OC4(C(=O)O5)C12O` (centres undefined), the Potency entry in assay [1], in assay [3], in assay [4] and in assay [5] was “inactive” throughout. The Potency is 0.0187 µM (active) in assay [8] and 20.9 µM (active) in assay [7].

Consider `OC[C@H]1O[C@@H](OCCc2ccc(O)cc2)[C@H](O)[C@@H](O)[C@H]1O`, for which the Potency entry in assay [1], in assay [6] and in assay [5] was “inactive” each time. Further, the Potency in assay [7] is 20.9 µM (active).

As to `CC(C)C[C@@H](N)[C@H](O)C(=O)N[C@H](C(=O)N[C@H](C(=O)N[C@@H](CC(=O)O)C(=O)O)C(C)C)C(C)C`, the Potency result in assay [1] and in assay [4] was “inactive” in each case. The figures for the Potency in assay [8] and in assay [7] were 1.66 µM (active) and 23.5 µM (active), respectively.

Regarding `COc1c(C)c2c(c(O)c1CC=C(C)CCC(=O)O)C(=O)OC2`, the Potency was 14.8 µM (active) in assay [1]; 1.18 µM (active) in assay [8]; 13.2 µM (active) in assay [4]; 3.72 µM (active) in assay [7]; 11.8 µM (active) in assay [5].
